Source: PubChem BioAssay (Broad Institute)
Tgondii IFNg: inhibitors of Toxoplasma gondii growth with IFN-gamma; Toxoplasma gondii growth in IFN-gamma-treated host cells; hits give low values; activity change, negative = inhibition, % (no concentration beside the values); 3.8% of 69,000 active; in the data active means activity change below about -70%, passing the limit was not always enough;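 further: host cells are HeLa cells infected with Toxoplasma gondii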
An asterisk follows results filed as active; ! = not confirmed by another sample. The sample as a whole holds a higher share of hits than the screen did.

SMILES | Tgondii IFNg
CCOc1ccccc1-c1nc(Cn2nnc(C(=O)Nc3cccc(C)c3C)c2C)c(C)o1 | 43
Cc1nc2nc[nH]n2c(=O)c1CC(=O)Nc1ccc2c(c1)CN(Cc1ccccc1)C2 | -6
CCOc1cccc(C2c3[nH]c4ccccc4c3CCN2C(=O)c2ccco2)c1 (centres undefined) | -109*
CCc1nc(OCC(=O)Nc2ccc(C)c(C)c2)c2ccccc2n1 | 3
CC(C)[C@H](O)C(=O)N[C@@H](C)C(=O)N[C@H]1C(=O)N(C)CCc2ccccc21 | -6
Cc1nn(C)c(C)c1S(=O)(=O)N1CCC2(CC1)Nc1ccc(Cl)cc1-n1cccc12 | 14
COCCN1CCN(C(=O)[C@H]2CCCO2)Cc2cccnc21 | 44
O=C(NCCCCc1ccccc1)c1ccccc1 | -82*
Cc1ccc(N2CC3(CCN(C(=O)c4cnc[nH]4)C3)CC2=O)cc1C (centres undefined) | 2
CCn1c(C2CCCNC2)nn(Cc2cc(-c3cccnc3)no2)c1=O (centres undefined) | -2
Cc1nc(-c2cccnc2)ncc1C(=O)N1CCN2CCNC(=O)C2C1 (centres undefined) | -1
Cc1ccc(S(=O)(=O)Nc2ccc3c(c2)CCC(=O)N3CC(C)C)c(C)c1 | -86*
CCc1nc(OCC(=O)Nc2ccccc2Cl)c2ccccc2n1 | -47
Cc1ccccc1-c1noc(-c2c(O)c3ccc(F)cc3[nH]c2=O)n1 | -7
CCN(CC)C(=O)c1cc(C)nc2c1c(=O)n(Cc1nc(-c3ccccc3Cl)oc1C)c(=O)n2C | -22
CN(C)c1cccc(C(=O)N2CCc3c([nH]c4ccccc34)C2c2ccccc2)c1 (centres undefined) | -111*
CC(NC(=O)c1cc(-c2cccs2)nn1C)c1nnc2n1CCNCC2 (centres undefined) | -18
CCCC(NC(=O)c1cnc(N2CCOCC2)nc1)c1cccs1 (centres undefined) | 100
COCCN1C(=O)CCc2cc(NS(=O)(=O)c3ccc(OC)c(Cl)c3)ccc21 | -5
COc1ccc(-c2nc(C)c(CCNC(=O)C(=O)Nc3ccccc3)s2)cc1 | 1
COc1ccc(-c2nc(NCCN3CCOCC3)c3ccccc3n2)cc1 | -58
CC1=NCCN1S(=O)(=O)c1c(C(C)C)cc(C(C)C)cc1C(C)C | 16
COC(=O)c1c(NC(C)c2cccnc2)c2cccc(Cl)c2[nH]c1=O (centres undefined) | 10
N#C[C@@H]1[C@@H](c2ccccc2-c2cccc(F)c2)[C@H](CO)N1C(=O)NC1CCCCC1 | 11
Cc1cc(C)c(C(=O)NC(Cc2ccccc2)C(O)c2nccs2)c(=O)[nH]1 (centres undefined) | 49
SMILES | Tgondii IFNg
COc1ccc(-c2c(C)c3ccc(OCC(C)=O)cc3oc2=O)cc1 | 202
Cc1oc(-c2ccc(C(=O)N(C)Cc3ccccc3)cc2)nc1CN1CCN(c2ccccc2)CC1 | -94*
Cc1cc(-n2cccn2)ccc1CN1CCOCC(CN(C)C)C1 (centres undefined) | -8
COc1ccc([C@@H]2CC(=O)c3c(O)cc(O)cc3O2)cc1O | -77*!
CCOC(=O)c1c(NCc2ccc(C)cc2)c2ccc(Cl)cc2[nH]c1=O | -5
CN(C)CCNC(=O)Cn1ncc2c(N3CCN(c4ccccn4)CC3)ncnc21 | -10
Cc1ccc(NC(=O)CC(=O)NC(C)CCn2cccn2)cc1Cl (centres undefined) | 1
CCOc1ccc(-c2nc(Cn3nnc(C(=O)Nc4cc(F)ccc4C)c3C)c(C)o2)cc1 | 73
CC(C)n1nc(-c2ccc3oc(N)nc3c2)c2c(N)ncnc21 | -83*
Cc1cccc(CNc2nc(-c3nnc(-c4ccccc4)o3)nc3ccccc23)c1 | -85*
O=C(CCCN1C(=O)c2cccc3cccc(c23)C1=O)OCc1ccc2c(c1)OCO2 | -1
Cc1ccc2nc(-c3ccc(-c4ccccc4)s3)cn2c1 | 80
CC(C)(C)C(=O)Nc1cc(C(F)(F)F)ccc1N1CCC(C(F)(F)F)CC1 | -97*
CSc1ccc2cc(CN(C)Cc3cnccn3)c(=O)[nH]c2c1 | -1
COc1ccc(-c2ccccc2[C@H]2[C@@H](CO)N(C(=O)NC3CCCCC3)[C@H]2C#N)cc1 | -72*
C1CCC(C(CC2CCCCN2)C2CCCCC2)CC1 (centres undefined) | -96*!
CNCC[C@H](Oc1cccc2ccccc12)c1cccs1 | 19
CCC(c1ccc(OC)cc1)N(CC)C(=O)c1cccc(N2CCNC2=O)c1 (centres undefined) | -11
COc1ccc2c(c1)CC/C2=N/OC(=O)c1cc(SC)ccc1Cl | -91*
COCCCNC(=O)c1ccc(-c2nc(CN3CCc4ccccc43)c(C)o2)cc1 | 8
CC(C)c1ccc2[nH]c(=O)c(CNc3ccc4[nH]ncc4c3)cc2c1 | -82*
COc1ccc(-n2c(=O)c(C(=O)Nc3ccc(C)cc3C)c(O)c3cccnc32)cc1 | -51
O=C(C1CC1)N1C[C@H]2CNC[C@@]2(C(=O)NCCCc2ccccc2)C1 | 1
COc1ccc(CN2CC3(CCN(S(=O)(=O)c4ccccc4)C3)C2)cc1F | 101
COc1cc(C2CC(=O)c3cnn(-c4nc(C)cc(C)n4)c3C2)cc(OC)c1OC (centres undefined) | -21
SMILES | Tgondii IFNg
Cc1nc2ccc(N)cc2c(=O)n1Cc1ccccc1 | 0
O=C(Nc1ccncc1)C12CC3CC(CC(C3)C1)C2 | -47
Cn1c(-c2ccccc2)nc2ccccc21 | 108
CN1C[C@@H]2C3(CCN(C(=O)C4CCOCC4)CC3)CC[C@]2(C(=O)N2CCCC2)C1 | -47
CC(C)NC(=O)N1CCn2cc(CN3CCCC3)nc2C1 | 278
CC(C)Cc1cc(C(=O)N(C)Cc2cnccn2)on1 | 2
COc1cccc(-c2cc(C(=O)Nc3cnn(Cc4cccc(F)c4)c3)on2)c1 | -96*
CCOc1ccc(CNC(=O)c2nc(Nc3ccc(CC)cc3)c3ccccc3n2)cc1 | 44
O=C(O)/C=C/c1ccc(-c2ccc(O)c(C34CC5CC(CC(C5)C3)C4)c2)cc1 | -79*
Cc1oc(-c2ccccc2)nc1CC(=O)N1CCC2(CN(C)C(=O)O2)C1 (centres undefined) | 76
O=C(CN1C(=O)CCc2cc(Br)ccc21)N1CC=C(c2ccccc2)CC1 | 59
Cc1cccc(-c2nc(Cn3nnc(-c4nc(-c5ccc(Cl)cc5)no4)c3C)c(C)o2)c1 | 7
Cc1ccc(NC(=O)CN2C(=O)CCc3cc(S(=O)(=O)N4CCCCC4)ccc32)c(C)c1 | -4
CCN1CCO[C@H]2CN(S(=O)(=O)Cc3ccc(C)cc3)CC[C@@H]2C1 | -2
Cc1ccc(CNC(=O)CN2C(=O)CCc3cc(S(=O)(=O)N4CCCC4)ccc32)o1 | 32
Cc1ncc(-c2ccccn2)c(C2CCC(CNC(=O)c3scnc3C)CC2)n1 (centres undefined) | 8
CCOc1ccc(-c2nc3c(s2)CN(S(=O)(=O)c2ccccc2)CC3)cc1 | -49
Cc1cccc(Nc2nc(C(=O)NC3CCCC3)nc3ccccc23)c1 | -65
CSc1ccc(CNC(=O)c2nc(Nc3ccc(F)cc3)c3ccccc3n2)cc1 | -29
CCOc1ccccc1-c1noc(-c2c(O)c3ccccc3n(CC)c2=O)n1 | 39
CC(C)(C)C(=O)N1CCN(C2c3ccccc3-c3ccccc32)CC1 | -94*
O=C(O)c1ccc(-c2ccc(F)cc2)o1 | -58
O=C(Cc1ccccc1)N1CCn2cc(Cn3cncn3)nc2C1 | 1
O=C(CCc1nc2ccccc2[nH]1)NCCc1ccc(C(F)(F)F)cc1 | -5
CCCCN(C)C(=O)c1cnc(-c2noc3cc(NCC4CC4)ccc23)s1 | -82*
CCN(CC)CCNC1CCN(CC)CC1 | 29
